From PubChem BioAssay (NCI) come the findings set out here.

About 79,000 compounds went through this panel and 15% of them were active in at least one assay; those are over-represented in the sample as a whole. The source made the active and inactive calls. No stated cut-off is given here; in the data, active means growth inhibition above about 70%; inactive means the rest.

A short description of the test: NCI Yeast Anticancer Drug Screen. Data for the mlh1 rad18 strain (AID 175). Conditions: S. cerevisiae mlh1 rad18 strain growth inhibition; at 50.0 µM; hits give high values. Summed up: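 Test agents were incubated with a yeast strain of defined genotype (DNA damage repair defect). Inhibition of growth was derived by comparison with vehicle-exposed cultures.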
For the compound `Cc1ccc(C(CCCl)OC(C)C)cc1` (stereo not given), the growth inhibition was 17.8% (inactive).

As for `NC(=O)/C(=C\c1ccc(OCc2ccccc2)c(OCc2ccccc2)c1)NC(=O)c1ccccc1`, the growth inhibition was 17.7% (inactive).

In the case of `CC(=O)Oc1ncnc2c1cnn2C`, the growth inhibition was -3.3% (inactive).

In the case of `Nc1ccn(CCOC(=O)c2ccccc2)c(=O)n1`, the growth inhibition was 15.5% (inactive).

In the case of `Cc1cccc(C)c1NC(=O)Nc1cccc(O)c1`, the growth inhibition is 26.4% (inactive).

For `Nc1ccc(Cc2ccc(N)c(Br)c2)cc1Br`, the growth inhibition was 32.4% (inactive).

On to `CC(C)(C)c1nc2c(o1)C(=Nc1ccc(F)cc1)c1ccccc1C2=O`, for which the growth inhibition was -2.5% (inactive).

With `O=C(CCC(=O)Nc1cccc([N+](=O)[O-])c1)CC(=O)c1ccc(Cl)cc1`, the growth inhibition is -23.3% (inactive).

For the compound `O=C(Nc1ccccc1)Oc1ccc(C2CCCCC2)cc1`, the growth inhibition was 54.6% (inactive).

For the compound `c1ccc([P+](CCNCCNCC[P+](c2ccccc2)(c2ccccc2)c2ccccc2)(c2ccccc2)c2ccccc2)cc1`, the growth inhibition was -0.6% (inactive).

Turning to `CC(=O)Nc1cc2c(cc1C=O)OCO2`, the growth inhibition is 11.3% (inactive).

As to `COc1ccccc1NC(=O)CC(=O)NN`, the growth inhibition was 0.7% (inactive).

With `c1ccc2c(c1)Nc1nc3ccccc3nc1N2`, the growth inhibition is 16.9% (inactive).

On to `Cc1ccnc2[nH]c(-c3cccc(Cl)c3)cc(=O)c12`, for which the growth inhibition was -58.5% (inactive).

On to `COc1ccccc1CO`, for which the growth inhibition was -1.15% (inactive).

For the compound `Clc1nc(-c2ccccc2)nc2ccccc12`, the growth inhibition was -7.25% (inactive).

Turning to `CCOC(=S)SCCSC`, the growth inhibition was 11.6% (inactive).

With `COc1cc(C(CC#N)CC#N)cc(OC)c1OC`, the growth inhibition was 8% (inactive).

As to `CN(C)C=Nc1ccn(C2CC(F)C(CO)O2)c(=O)n1` (stereo not given), the growth inhibition is 13% (inactive).

For the compound `CCCc1cc(=O)oc2c3c(c4c(c12)OC(C)(C)C=C4)OC(C)[C@H](C)[C@@H]3O` (stereo not given in full), the growth inhibition was 26.1% (inactive).

Turning to `CCOC(=O)C(C)CC(C)C(=O)OCC` (stereo not given), the growth inhibition was 2.5% (inactive).

In the case of `O=C1CCSc2nc(-c3ccc4c(c3)OCO4)nn21`, the growth inhibition is 9.2% (inactive).

For the compound `C#CCn1cc(F)c(=O)n(CC#C)c1=O`, the growth inhibition was -2.05% (inactive).

Consider `O=C1CCCS(=O)(=O)CCC1`, for which the growth inhibition was 54.1% (inactive).

Consider `Clc1ccc(Cc2ccc(Br)cc2)cc1`, for which the growth inhibition is 13.2% (inactive).

As for `Fc1cc(Cl)c(F)cc1Cl`, the growth inhibition is -27.4% (inactive).

Take `O=C(NCCCl)Oc1cccn(C(=O)NCCCl)c1=O`: the growth inhibition is -0.8% (inactive).

`CCOC(=O)c1cnc2cc3c(cc2c1Nc1ccc2c(c1)OCO2)OCO3`: the growth inhibition was 20% (inactive).

With `CCn1c2ccccc2c2c(-c3ccccc3)cc3c(c21)C(=O)N(c1ccccc1)C3=O`, the growth inhibition is -9.9% (inactive).

Take `Fc1ccc2nncc(SCc3ccc(Cl)c(Cl)c3)c2c1`: the growth inhibition is -2.05% (inactive).

On to `CN1C(=O)C(/C=N/NC(=O)c2cccnc2)C(N)N(C)C1=O` (stereo not given), for which the growth inhibition is 31.7% (inactive).

Consider `Cn1c(-c2ccccc2)c/c(=N\NS(C)(=O)=O)c2cc(S(=O)(=O)O)ccc21`, for which the growth inhibition was 10.2% (inactive).

With `Cc1ccccc1NC(=O)c1ccc(C(=O)Nc2ccccc2C)cc1`, the growth inhibition is 35.9% (inactive).

As to `Nc1cc(C(=O)O)c(O)c(Cl)c1O`, the growth inhibition was 29.8% (inactive).

In the case of `Cc1ccc(N(C(=O)CC(=O)N/N=C/c2ccccc2O)C(=O)c2ccccc2)cc1`, the growth inhibition is -10.8% (inactive).

As to `O=NN(Cc1ccc(Cl)cc1)NC1=NCCN1`, the growth inhibition was 29.6% (inactive).

Consider `CC(=O)c1cc(-c2ccccn2)c(=O)n2ccccc12`, for which the growth inhibition was -4% (inactive).

Regarding `C=CC(=NC(C)C)N(C)c1ccccc1`, the growth inhibition was -1.8% (inactive).

As to `S=C(SSSC(=S)N(C1CCCCC1)C1CCCCC1)N(C1CCCCC1)C1CCCCC1`, the growth inhibition is 17.2% (inactive).

For `C=C1C2CC[C@@]3(CC[C@@H]4[C@@]5(C)CCC[C@@]4(CN4CCO[C@H]45)[C@@H]3C2)[C@@H]1O`, the growth inhibition was -5.5% (inactive).
